The structures appear in SMILES notation.

For the first assay, the target named is T1, Aspartate--tRNA(Asp/Asn) ligase (Mycobacterium tuberculosis (strain ATCC 25618 / H37Rv)) (UniProt P9WFW3). Note: in the data most compounds retested in dose-response had high values.
T1 sequence (whole entry): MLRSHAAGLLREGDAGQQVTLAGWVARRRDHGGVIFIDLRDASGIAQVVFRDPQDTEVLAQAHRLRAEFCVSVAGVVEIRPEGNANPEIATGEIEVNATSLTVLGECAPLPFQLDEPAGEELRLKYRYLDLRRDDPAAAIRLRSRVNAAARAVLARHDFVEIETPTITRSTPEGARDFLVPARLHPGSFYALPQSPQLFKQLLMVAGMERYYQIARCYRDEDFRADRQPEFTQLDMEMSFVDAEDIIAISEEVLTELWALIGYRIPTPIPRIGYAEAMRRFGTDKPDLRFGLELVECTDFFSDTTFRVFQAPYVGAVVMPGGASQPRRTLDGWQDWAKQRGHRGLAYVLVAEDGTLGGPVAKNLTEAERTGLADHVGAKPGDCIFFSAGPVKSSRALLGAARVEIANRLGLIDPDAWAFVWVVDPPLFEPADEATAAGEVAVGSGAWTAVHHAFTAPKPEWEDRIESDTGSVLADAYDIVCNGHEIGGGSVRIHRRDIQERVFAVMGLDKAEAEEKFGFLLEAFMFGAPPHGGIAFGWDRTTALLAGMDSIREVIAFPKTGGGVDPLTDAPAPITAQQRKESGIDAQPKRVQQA
In words: Assay for Asp RNA synthetase-1 from Mycobacterium tuberculosis. Format: functional. Also on record: scale not given: direction of the effect not stated beside the values. The note with it: 30 µM.
For `Cc1n[nH]c(C)c1C1CCCN1C(=O)NCC(=O)NC(C)(C)C` (stereo not given), the Percent Effect stood at 1.47%.

As to `CCn1cnnc1CNC(=O)c1ccc(Cl)cc1F`, the Percent Effect turned out to be 1.24%.

With `Cc1cc(C2CCCN(CCc3ccccn3)C2)n[nH]1` (stereo not given), the Percent Effect is -5.34%.

For `Cc1nn(C)c(C)c1C1CCCN1Cc1cccc(C(N)=O)c1` (stereo not given), the Percent Effect is -1.14%.

For the molecule `COc1ccc(C(=O)N2CCC(Nc3ccc(C)nn3)CC2)c(F)c1`, the Percent Effect amounted to 4.79%.

For `Cn1cc(-c2cnc(N3CCOCC3)nc2)cc1C(=O)O`, the Percent Effect is -4.12%.

For `CC(C)N1CCC(Cc2cc(-c3ccccc3C(=O)O)ncn2)CC1`, the Percent Effect was -0.134%.

On to `COCCc1noc(CNC2CCSC2)n1` (stereo not given), for which the Percent Effect was -5.83%.

As to `CC(C)N1CCC(Cc2cc(-c3cccc(C(=O)O)c3)ncn2)C1` (stereo not given), the Percent Effect was -2.43%.

For `O=C(Nc1cccc(CNCc2csc(Br)c2)c1)C1CC1`, the Percent Effect was -0.759%.

Regarding `CCOc1ccc(N2CCCN=C2NC(=O)c2cccc(Cl)c2)cc1`, the Percent Effect was 9.12%.

For `Cc1ncsc1C(=O)NC1CCN(CC(=O)NCc2ccccc2)CC1`, the Percent Effect was 1.54%.

For `O=C(N[C@@H]1CN(Cc2ccsc2)[C@@H]2CCCO[C@@H]21)C1CC1`, the Percent Effect was -0.611%.

`Cc1nccc(CN2CCC(c3nnsc3S(C)(=O)=O)CC2)n1`: the Percent Effect is -0.313%.

As for `O=C1CCCCN1Cc1cccc(NC(=O)N2CCSCC2)c1`, the Percent Effect was -4.71%.

Take `O=C(NC1=NCCCN1c1ccc(Cl)cc1)c1cccc(Cl)c1`: the Percent Effect came to 8.32%.

As to `CNS(=O)(=O)c1cccc(CNC(=O)c2c(C)oc(C)c2C)c1`, the Percent Effect was -7.7%.

Regarding `CC(C)CN1CCC(C(=O)Nc2cc(C(F)(F)F)c[nH]c2=O)CC1`, the Percent Effect was -2.61%.

For the molecule `Cc1nc(C2CCCN(C(=O)c3sccc3C3CC3)C2)no1` (stereo not given), the Percent Effect is -0.613%.

`CC1CCN(c2ncc3c(n2)CN(c2ccc4c(c2)OCO4)C3=O)CC1`: the Percent Effect was 10.8%.

In the case of `COc1c(CNC2CCCc3ccccc32)c(C)nn1C` (stereo not given), the Percent Effect is -1%.

For the molecule `O=C1CCc2cc(C(=O)NCc3ccc(-n4cncn4)nc3)ccc2N1`, the Percent Effect is -5.04%.

Turning to `CCN1CCN(C(=O)c2cc(C(=O)OC)nn2-c2ccccc2)CC1`, the Percent Effect is 2.94%.

Regarding `CC(O)CC(C)(C)CNC(=O)NCc1cccc(-n2cncn2)c1` (stereo not given), the Percent Effect is -1.59%.

For `Cc1cnn(CCC(=O)N2CCOC(c3nc(C(C)(C)C)n[nH]3)C2)c1` (stereo not given), the Percent Effect is -1.81%.

Consider `CN1CCN(C[C@@H]2OC[C@H]3CN(Cc4cccc(F)c4)CC[C@H]32)CC1`, for which the Percent Effect is -1.14%.

As to `Clc1snnc1CN1CCOC(CNc2cccnn2)C1` (stereo not given), the Percent Effect is -1.85%.

Consider `O=C(c1ccsc1)N1C[C@@H]2C[C@@H](c3nnc(C4CC4)o3)O[C@@H]2C1`, for which the Percent Effect worked out at 6.08%.

As to `Cc1ccc(-c2nc(CN3CCc4nn(C)c(=O)cc4C3)co2)cc1`, the Percent Effect worked out at 40.1%.

Take `CCC(C)(NCC(=O)Nc1ccccc1)c1nc(C)cs1` (stereo not given): the Percent Effect was found to be 1.93%.

For `c1ccc2sc(N3CCOC(Cn4cccn4)C3)nc2c1` (stereo not given), the Percent Effect stood at 6.21%.

For the molecule `Cc1ccc(C)c(C(NC(=O)C(C)(C)C)c2cccnc2)c1` (stereo not given), the Percent Effect is -1.21%.

For the molecule `Cc1cc(F)ccc1CNCCn1cccn1`, the Percent Effect is -3.06%.

Turning to `CC(C)N(C)C(=O)C1=NOC2(CCN(C(=O)c3ccc(Cl)cc3)C2)C1` (stereo not given), the Percent Effect amounted to 1.19%.

As to `Cn1cc(N2CC3(CCN(Cc4cccs4)CC3)OCC2=O)cn1`, the Percent Effect was -0.729%.

Regarding `Cc1c[nH]c(CN(C)c2nc(C3CCCC3)nc3c2cnn3C)n1`, the Percent Effect was 0.0557%.

As to `COc1ccc(C2CC(=O)Nc3c2cnn3C2CCCC2)cc1` (stereo not given), the Percent Effect was -1.45%.

For the molecule `COCc1cccc(CNC(=O)CN2CCCC2c2noc(C)n2)c1` (stereo not given), the Percent Effect is -0.723%.

For `CCCN1C(=O)CC(N2CCN(c3ccc(F)cc3)CC2)C1=O` (stereo not given), the Percent Effect was 5.99%.

For `CN(C)CCNC(=O)c1cc(-c2cnc(N3CCCC3)nc2)cn1C`, the Percent Effect is -0.309%.

The target in the next assay is Shiga toxin 2 (Escherichia coli O157:H7) (UniProt P09385+P09386). The experiment in a line: E. coli 0.157:H7 Shiga Toxin SOP - stx2 screening assay. Format: functional. Also on record: scale not given: direction of the effect not stated beside the values. The note with it: 30 µM.
On to `Cc1n[nH]c(C)c1C1CCCN1C(=O)NCC(=O)NC(C)(C)C` (stereo not given), for which the Percent Effect is -24.4%.

With `CCn1cnnc1CNC(=O)c1ccc(Cl)cc1F`, the Percent Effect is -53.7%.

Consider `Cc1cc(C2CCCN(CCc3ccccn3)C2)n[nH]1` (stereo not given), for which the Percent Effect was -1.21%.

For the molecule `Cc1nn(C)c(C)c1C1CCCN1Cc1cccc(C(N)=O)c1` (stereo not given), the Percent Effect was -1.22%.

On to `COc1ccc(C(=O)N2CCC(Nc3ccc(C)nn3)CC2)c(F)c1`, for which the Percent Effect was -6.61%.

As to `Cn1cc(-c2cnc(N3CCOCC3)nc2)cc1C(=O)O`, the Percent Effect was determined as 9.97%.

As for `CC(C)N1CCC(Cc2cc(-c3ccccc3C(=O)O)ncn2)CC1`, the Percent Effect is 8.23%.

With `COCCc1noc(CNC2CCSC2)n1` (stereo not given), the Percent Effect stood at 6.26%.

With `CC(C)N1CCC(Cc2cc(-c3cccc(C(=O)O)c3)ncn2)C1` (stereo not given), the Percent Effect stood at 2.16%.

For `O=C(Nc1cccc(CNCc2csc(Br)c2)c1)C1CC1`, the Percent Effect was -73.7%.

As to `CCOc1ccc(N2CCCN=C2NC(=O)c2cccc(Cl)c2)cc1`, the Percent Effect is -69.6%.

For the molecule `Cc1ncsc1C(=O)NC1CCN(CC(=O)NCc2ccccc2)CC1`, the Percent Effect amounted to 34.9%.

As for `O=C(N[C@@H]1CN(Cc2ccsc2)[C@@H]2CCCO[C@@H]21)C1CC1`, the Percent Effect was -18.9%.

Regarding `Cc1nccc(CN2CCC(c3nnsc3S(C)(=O)=O)CC2)n1`, the Percent Effect stood at 5.72%.

For the molecule `O=C1CCCCN1Cc1cccc(NC(=O)N2CCSCC2)c1`, the Percent Effect was -1.06%.

Turning to `O=C(NC1=NCCCN1c1ccc(Cl)cc1)c1cccc(Cl)c1`, the Percent Effect is -69.6%.

With `CNS(=O)(=O)c1cccc(CNC(=O)c2c(C)oc(C)c2C)c1`, the Percent Effect is -67.3%.

Turning to `CC(C)CN1CCC(C(=O)Nc2cc(C(F)(F)F)c[nH]c2=O)CC1`, the Percent Effect was -33.9%.

On to `Cc1nc(C2CCCN(C(=O)c3sccc3C3CC3)C2)no1` (stereo not given), for which the Percent Effect was 0.602%.

In the case of `CC1CCN(c2ncc3c(n2)CN(c2ccc4c(c2)OCO4)C3=O)CC1`, the Percent Effect was -21.4%.

`COc1c(CNC2CCCc3ccccc32)c(C)nn1C` (stereo not given): the Percent Effect was found to be 13.6%.

Regarding `O=C1CCc2cc(C(=O)NCc3ccc(-n4cncn4)nc3)ccc2N1`, the Percent Effect came out at 3.55%.

Regarding `CCN1CCN(C(=O)c2cc(C(=O)OC)nn2-c2ccccc2)CC1`, the Percent Effect came to 26.1%.

On to `CC(O)CC(C)(C)CNC(=O)NCc1cccc(-n2cncn2)c1` (stereo not given), for which the Percent Effect was determined as 7%.

As to `Cc1cnn(CCC(=O)N2CCOC(c3nc(C(C)(C)C)n[nH]3)C2)c1` (stereo not given), the Percent Effect was -26.2%.

For `CN1CCN(C[C@@H]2OC[C@H]3CN(Cc4cccc(F)c4)CC[C@H]32)CC1`, the Percent Effect came out at 11.3%.

Take `Clc1snnc1CN1CCOC(CNc2cccnn2)C1` (stereo not given): the Percent Effect is -5.91%.

`O=C(c1ccsc1)N1C[C@@H]2C[C@@H](c3nnc(C4CC4)o3)O[C@@H]2C1`: the Percent Effect is -18.3%.

Consider `Cc1ccc(-c2nc(CN3CCc4nn(C)c(=O)cc4C3)co2)cc1`, for which the Percent Effect is -3.75%.

On to `CCC(C)(NCC(=O)Nc1ccccc1)c1nc(C)cs1` (stereo not given), for which the Percent Effect stood at 15.8%.

As to `c1ccc2sc(N3CCOC(Cn4cccn4)C3)nc2c1` (stereo not given), the Percent Effect turned out to be 12.4%.

Consider `Cc1ccc(C)c(C(NC(=O)C(C)(C)C)c2cccnc2)c1` (stereo not given), for which the Percent Effect was 1.8%.

Consider `Cc1cc(F)ccc1CNCCn1cccn1`, for which the Percent Effect amounted to 13%.

In the case of `CC(C)N(C)C(=O)C1=NOC2(CCN(C(=O)c3ccc(Cl)cc3)C2)C1` (stereo not given), the Percent Effect is -2.21%.

Regarding `Cn1cc(N2CC3(CCN(Cc4cccs4)CC3)OCC2=O)cn1`, the Percent Effect is -20.1%.

Consider `Cc1c[nH]c(CN(C)c2nc(C3CCCC3)nc3c2cnn3C)n1`, for which the Percent Effect is -4.38%.

On to `COc1ccc(C2CC(=O)Nc3c2cnn3C2CCCC2)cc1` (stereo not given), for which the Percent Effect was determined as 10.9%.

With `COCc1cccc(CNC(=O)CN2CCCC2c2noc(C)n2)c1` (stereo not given), the Percent Effect was 14.4%.

Take `CCCN1C(=O)CC(N2CCN(c3ccc(F)cc3)CC2)C1=O` (stereo not given): the Percent Effect was -15.7%.

For the molecule `CN(C)CCNC(=O)c1cc(-c2cnc(N3CCCC3)nc2)cn1C`, the Percent Effect was -17.7%.

Values taken from ChEMBL document CHEMBL3988442, “University of Dundee, Small-Polar-MMV Screening Library” (2021).
